How the values were obtained:
Test in all cases: log2 ratio of Biotin-Ahx-Ub-VS probe labelling (fragment/DMSO); higher = less target engagement (more negative = stronger competition), active = hit call of the paper (q ≤ 0.05, log2 ratio ≤ -1)
Conditions in all cases: compound concentration: 200 uM; treatment time: 3 h
USP34 = USP34 (UniProt Q70CQ2)
Summary of the method: (§1)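 Labelled DUBs were enriched with NeutrAvidin, digested with LysC and trypsin, and run by diaPASEF LC-MS/MS. The labelling used Biotin-Ahx-Ub-VS at 0.5 µM final for 1 h on HEK293T lysate (495 µg per sample) previously treated in triplicate with fragment at 200 µM or vehicle for 3 h. Values are average log2 fragment/vehicle ratios by unpaired t-test on global-median-normalised Spectronaut quantities of proteins with ≥2 unique peptides.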

USP36 = target: T1, USP36 (UniProt Q9P275)
T1 sequence (whole entry): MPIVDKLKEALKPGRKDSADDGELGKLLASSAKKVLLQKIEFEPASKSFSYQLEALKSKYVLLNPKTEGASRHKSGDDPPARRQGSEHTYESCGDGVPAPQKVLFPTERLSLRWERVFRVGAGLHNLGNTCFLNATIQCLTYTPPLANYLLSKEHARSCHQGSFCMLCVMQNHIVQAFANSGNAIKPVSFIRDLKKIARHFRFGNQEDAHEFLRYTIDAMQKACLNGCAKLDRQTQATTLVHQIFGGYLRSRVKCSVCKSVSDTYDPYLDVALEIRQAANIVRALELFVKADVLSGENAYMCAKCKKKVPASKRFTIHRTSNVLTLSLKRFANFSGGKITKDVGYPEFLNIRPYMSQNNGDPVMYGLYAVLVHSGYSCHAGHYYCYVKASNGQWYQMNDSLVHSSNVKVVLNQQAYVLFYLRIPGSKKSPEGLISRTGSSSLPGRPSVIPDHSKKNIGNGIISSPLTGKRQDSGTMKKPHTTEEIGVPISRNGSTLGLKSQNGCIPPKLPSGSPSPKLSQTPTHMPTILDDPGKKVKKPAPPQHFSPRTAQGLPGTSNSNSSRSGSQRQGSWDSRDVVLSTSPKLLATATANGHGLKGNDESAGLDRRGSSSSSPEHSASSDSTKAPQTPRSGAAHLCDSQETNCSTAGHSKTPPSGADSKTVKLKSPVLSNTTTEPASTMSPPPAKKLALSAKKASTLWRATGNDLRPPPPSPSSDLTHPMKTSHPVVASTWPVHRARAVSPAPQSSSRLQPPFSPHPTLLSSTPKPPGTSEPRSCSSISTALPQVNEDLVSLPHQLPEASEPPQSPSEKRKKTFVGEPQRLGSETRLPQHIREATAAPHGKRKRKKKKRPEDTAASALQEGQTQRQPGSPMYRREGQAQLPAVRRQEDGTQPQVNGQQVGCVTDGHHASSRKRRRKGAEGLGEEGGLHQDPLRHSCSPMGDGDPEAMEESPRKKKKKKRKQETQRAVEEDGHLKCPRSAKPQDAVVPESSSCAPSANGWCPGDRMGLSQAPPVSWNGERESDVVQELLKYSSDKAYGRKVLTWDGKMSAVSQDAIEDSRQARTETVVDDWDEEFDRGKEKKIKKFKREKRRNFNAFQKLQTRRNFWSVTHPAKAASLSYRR
Summary of the method: as §1

USP38 = target: T2, USP38 (UniProt Q8NB14)
T2 sequence (whole entry): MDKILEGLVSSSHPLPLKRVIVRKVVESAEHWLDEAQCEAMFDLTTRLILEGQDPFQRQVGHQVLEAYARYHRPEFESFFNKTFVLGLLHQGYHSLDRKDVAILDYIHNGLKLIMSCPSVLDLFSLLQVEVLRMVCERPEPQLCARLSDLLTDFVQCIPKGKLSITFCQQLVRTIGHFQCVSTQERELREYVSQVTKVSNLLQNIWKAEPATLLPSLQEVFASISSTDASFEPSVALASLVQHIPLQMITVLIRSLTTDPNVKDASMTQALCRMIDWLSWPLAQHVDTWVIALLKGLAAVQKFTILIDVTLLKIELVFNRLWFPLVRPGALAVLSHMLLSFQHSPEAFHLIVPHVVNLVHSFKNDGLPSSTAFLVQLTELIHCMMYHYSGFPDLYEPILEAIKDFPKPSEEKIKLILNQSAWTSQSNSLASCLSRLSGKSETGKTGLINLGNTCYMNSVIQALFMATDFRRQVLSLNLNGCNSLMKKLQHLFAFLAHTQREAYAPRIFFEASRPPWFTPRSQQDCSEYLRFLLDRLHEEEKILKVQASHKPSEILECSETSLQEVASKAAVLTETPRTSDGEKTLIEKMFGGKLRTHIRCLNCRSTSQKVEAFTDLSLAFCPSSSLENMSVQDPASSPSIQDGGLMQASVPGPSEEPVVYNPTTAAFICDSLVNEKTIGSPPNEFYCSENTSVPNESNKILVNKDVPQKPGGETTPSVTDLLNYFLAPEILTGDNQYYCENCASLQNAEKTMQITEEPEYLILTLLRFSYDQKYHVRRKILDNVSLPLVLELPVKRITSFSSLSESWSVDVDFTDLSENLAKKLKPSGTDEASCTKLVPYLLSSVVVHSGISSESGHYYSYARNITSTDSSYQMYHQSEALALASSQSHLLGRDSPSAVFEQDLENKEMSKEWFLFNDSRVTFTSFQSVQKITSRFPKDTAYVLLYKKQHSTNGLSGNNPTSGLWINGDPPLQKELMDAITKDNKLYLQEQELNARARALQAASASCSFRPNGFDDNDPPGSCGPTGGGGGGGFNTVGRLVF
Summary of the method: as §1

USP39 = target: T3, USP39 (UniProt Q53GS9)
T3 sequence (whole entry): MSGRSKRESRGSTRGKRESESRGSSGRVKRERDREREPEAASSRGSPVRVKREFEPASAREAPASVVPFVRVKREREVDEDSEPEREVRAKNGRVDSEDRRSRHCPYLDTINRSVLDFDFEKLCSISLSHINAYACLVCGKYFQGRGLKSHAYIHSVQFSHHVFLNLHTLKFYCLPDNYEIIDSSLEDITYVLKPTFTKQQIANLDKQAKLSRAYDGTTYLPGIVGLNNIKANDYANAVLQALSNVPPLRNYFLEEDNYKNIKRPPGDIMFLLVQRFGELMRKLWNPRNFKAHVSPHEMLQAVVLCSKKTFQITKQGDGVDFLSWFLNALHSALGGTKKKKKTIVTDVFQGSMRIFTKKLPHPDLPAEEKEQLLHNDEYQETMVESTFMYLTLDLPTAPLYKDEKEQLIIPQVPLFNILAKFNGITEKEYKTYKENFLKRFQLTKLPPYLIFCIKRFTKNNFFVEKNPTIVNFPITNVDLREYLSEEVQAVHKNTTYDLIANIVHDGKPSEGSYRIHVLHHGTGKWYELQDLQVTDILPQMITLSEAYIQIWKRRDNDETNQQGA
Summary of the method: as §1

USP4 = target: T4, USP4 (UniProt Q13107)
T4 sequence (whole entry): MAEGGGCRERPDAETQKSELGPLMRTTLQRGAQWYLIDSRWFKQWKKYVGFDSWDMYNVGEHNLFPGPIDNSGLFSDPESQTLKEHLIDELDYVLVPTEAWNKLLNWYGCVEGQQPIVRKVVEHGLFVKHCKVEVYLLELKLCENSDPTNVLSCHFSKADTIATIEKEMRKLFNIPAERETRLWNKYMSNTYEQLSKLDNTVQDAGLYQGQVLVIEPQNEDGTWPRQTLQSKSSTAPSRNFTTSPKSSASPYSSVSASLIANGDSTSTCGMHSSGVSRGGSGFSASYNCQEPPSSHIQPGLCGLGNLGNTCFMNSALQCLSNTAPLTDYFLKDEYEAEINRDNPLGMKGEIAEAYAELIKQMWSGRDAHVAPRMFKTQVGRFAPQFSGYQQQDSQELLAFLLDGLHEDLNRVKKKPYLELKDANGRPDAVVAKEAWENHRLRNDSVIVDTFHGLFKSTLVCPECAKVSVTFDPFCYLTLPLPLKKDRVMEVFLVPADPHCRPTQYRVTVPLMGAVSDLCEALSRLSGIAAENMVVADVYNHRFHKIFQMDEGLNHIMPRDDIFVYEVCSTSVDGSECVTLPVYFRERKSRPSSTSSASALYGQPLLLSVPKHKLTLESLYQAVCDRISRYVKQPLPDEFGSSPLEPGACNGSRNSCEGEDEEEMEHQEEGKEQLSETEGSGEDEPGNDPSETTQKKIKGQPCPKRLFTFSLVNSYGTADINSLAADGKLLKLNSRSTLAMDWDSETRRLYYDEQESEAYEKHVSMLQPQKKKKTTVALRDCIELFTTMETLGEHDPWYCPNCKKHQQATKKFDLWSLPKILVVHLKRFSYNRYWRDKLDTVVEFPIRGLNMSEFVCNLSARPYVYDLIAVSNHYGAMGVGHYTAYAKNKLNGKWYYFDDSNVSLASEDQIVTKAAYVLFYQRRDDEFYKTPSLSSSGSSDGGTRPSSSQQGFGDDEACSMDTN
Summary of the method: as §1

Measured: log2 ratio of Biotin-Ahx-Ub-VS probe labelling

Sequence of USP34 (Q70CQ2 whole entry, the tested form may be a part): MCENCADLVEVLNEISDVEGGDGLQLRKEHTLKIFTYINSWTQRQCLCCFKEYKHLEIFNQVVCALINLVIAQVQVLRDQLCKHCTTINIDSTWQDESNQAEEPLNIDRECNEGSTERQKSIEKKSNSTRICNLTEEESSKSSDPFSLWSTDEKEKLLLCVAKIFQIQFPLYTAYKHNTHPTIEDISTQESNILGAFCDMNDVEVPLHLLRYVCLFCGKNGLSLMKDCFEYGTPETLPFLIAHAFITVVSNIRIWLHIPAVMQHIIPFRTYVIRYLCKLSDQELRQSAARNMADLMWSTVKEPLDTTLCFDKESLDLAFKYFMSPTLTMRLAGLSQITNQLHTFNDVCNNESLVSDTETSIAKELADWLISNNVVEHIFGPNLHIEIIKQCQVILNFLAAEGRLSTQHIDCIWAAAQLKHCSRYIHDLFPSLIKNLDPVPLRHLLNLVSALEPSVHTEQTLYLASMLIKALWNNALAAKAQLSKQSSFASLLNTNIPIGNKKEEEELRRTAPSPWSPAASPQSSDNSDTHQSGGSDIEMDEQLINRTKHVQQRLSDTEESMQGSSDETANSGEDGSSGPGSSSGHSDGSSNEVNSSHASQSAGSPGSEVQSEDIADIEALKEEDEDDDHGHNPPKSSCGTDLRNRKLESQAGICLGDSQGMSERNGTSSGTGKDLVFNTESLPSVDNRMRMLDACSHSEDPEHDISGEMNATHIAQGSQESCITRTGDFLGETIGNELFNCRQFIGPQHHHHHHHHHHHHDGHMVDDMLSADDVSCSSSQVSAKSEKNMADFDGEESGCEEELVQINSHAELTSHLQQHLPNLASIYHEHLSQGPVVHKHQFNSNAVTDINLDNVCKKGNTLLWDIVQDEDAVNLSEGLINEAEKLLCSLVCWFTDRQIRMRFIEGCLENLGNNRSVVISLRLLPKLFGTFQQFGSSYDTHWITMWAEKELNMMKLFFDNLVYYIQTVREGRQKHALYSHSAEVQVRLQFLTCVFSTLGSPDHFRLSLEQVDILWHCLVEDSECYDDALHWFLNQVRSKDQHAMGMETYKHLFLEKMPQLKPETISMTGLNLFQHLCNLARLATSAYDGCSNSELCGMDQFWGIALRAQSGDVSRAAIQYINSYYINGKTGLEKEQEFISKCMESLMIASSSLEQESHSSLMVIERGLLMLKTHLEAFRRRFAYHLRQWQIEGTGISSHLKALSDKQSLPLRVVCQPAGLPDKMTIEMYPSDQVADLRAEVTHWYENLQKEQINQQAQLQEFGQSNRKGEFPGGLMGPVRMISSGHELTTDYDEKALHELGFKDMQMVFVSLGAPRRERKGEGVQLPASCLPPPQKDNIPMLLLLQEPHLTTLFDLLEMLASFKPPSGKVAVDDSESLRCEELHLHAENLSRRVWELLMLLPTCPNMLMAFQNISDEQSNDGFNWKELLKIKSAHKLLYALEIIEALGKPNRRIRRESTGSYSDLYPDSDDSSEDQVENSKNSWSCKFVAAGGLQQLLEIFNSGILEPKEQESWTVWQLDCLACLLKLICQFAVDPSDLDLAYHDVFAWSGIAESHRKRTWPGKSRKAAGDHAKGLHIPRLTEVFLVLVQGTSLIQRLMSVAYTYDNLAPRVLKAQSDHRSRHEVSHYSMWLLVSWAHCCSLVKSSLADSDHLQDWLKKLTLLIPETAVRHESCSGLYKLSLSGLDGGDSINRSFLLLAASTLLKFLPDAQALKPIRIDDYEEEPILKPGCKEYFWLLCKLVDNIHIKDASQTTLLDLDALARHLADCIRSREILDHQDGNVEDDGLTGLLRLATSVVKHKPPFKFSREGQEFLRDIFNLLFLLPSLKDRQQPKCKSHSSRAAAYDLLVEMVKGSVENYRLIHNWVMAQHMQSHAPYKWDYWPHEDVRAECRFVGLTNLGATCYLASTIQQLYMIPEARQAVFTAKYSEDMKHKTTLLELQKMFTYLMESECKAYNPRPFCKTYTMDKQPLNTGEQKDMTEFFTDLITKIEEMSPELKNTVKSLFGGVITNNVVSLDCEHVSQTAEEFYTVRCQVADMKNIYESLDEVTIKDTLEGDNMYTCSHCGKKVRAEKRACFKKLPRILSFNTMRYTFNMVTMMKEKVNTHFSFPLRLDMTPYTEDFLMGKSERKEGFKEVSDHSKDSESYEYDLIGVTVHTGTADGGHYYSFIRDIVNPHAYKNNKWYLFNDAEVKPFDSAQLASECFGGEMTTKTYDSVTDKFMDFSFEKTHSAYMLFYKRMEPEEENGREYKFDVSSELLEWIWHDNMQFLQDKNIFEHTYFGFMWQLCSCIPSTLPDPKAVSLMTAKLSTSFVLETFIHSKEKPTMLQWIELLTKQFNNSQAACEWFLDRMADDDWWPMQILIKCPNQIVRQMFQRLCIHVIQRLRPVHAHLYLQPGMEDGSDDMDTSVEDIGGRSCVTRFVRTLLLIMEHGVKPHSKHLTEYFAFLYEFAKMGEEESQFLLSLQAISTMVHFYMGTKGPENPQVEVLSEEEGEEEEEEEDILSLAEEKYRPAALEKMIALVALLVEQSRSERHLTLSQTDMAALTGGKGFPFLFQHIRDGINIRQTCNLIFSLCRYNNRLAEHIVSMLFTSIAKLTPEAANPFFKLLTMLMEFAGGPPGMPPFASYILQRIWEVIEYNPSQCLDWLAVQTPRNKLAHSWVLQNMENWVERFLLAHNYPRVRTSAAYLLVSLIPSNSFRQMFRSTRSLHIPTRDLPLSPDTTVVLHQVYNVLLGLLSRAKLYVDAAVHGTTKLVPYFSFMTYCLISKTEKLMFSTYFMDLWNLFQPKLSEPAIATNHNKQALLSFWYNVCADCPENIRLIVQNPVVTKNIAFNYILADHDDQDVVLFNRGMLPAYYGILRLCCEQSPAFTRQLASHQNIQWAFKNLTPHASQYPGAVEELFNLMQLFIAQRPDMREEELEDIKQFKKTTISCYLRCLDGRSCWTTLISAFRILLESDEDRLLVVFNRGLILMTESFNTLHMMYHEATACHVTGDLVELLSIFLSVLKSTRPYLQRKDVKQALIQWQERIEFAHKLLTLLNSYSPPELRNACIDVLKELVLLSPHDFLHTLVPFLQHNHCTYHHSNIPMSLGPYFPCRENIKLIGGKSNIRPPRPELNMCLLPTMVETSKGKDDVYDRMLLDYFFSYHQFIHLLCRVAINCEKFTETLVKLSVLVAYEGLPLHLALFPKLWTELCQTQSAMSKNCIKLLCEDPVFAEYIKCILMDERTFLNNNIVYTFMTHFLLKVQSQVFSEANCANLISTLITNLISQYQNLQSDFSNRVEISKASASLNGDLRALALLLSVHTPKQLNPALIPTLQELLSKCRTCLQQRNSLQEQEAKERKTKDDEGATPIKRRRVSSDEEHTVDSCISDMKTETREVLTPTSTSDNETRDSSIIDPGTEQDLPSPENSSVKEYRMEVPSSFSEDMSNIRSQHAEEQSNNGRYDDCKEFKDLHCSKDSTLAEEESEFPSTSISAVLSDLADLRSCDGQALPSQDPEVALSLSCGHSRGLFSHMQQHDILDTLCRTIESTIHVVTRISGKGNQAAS

O=C(CCl)N[C@H]1CC[C@@H](CO)CC1
inactive: USP34 -0.402 | USP36 -0.283 | USP38 -0.651 | USP39 -0.098 | USP4 -0.775
